HIV TAR-Tat – HIV-1 TAR-Tat binding disruption | HIV-1 TAR RNA, Tat peptide displacement FRET; stronger effect = higher value | z-score (concentration not given with the values) | hit rate 0.6% among 100,000; active = z-score of 3 or more in at least 2 runs
CDC25B-CDK2 inh – human CDC25B-CDK2/CyclinA binding inhibition. hit rate 0.72% among 94,000. HTRF CDC25B-CDK2/CyclinA binding, anti-His/anti-Flag; stronger effect = higher value. z-score (concentration not given with the values); in the data active = z-score above about 3.2
The depositor's hits bear a star; . = not tested or not shown. Only some compounds are listed: those with a hit (about 0.9% of all), similar ones and a draw of the others.

SMILES | HIV TAR-Tat | CDC25B-CDK2 inh
COc1cccc(NC(=O)Nc2sc3nc4n(c(=O)c3c2C)CCC(C)CC4)c1 (stereo not given) | 0.79 | -3
CCN(CC)CCCNC(=O)Cn1nc(C)n2cccc2c1=O | 0.98 | -2.4
CC(C(=O)NCc1ccco1)n1sc2ccccc2c1=O (stereo not given) | 3.6* | -1.8
Cc1ccc(CSc2nc3c(c(=O)[nH]2)C(c2ccc(O)c(O)c2)CC(=O)N3)cc1 (stereo not given) | 12* | 0.11
CCn1c2ccccc2c2cc(CN3CCN(Cc4cccc(OC)c4)CC3)ccc21 | . | 6.7*
CCN(CC)CCNC(=O)c1cc2c(s1)-c1ccc(Cl)cc1SC2 | 1.9 | -1.2
COc1cccc(C2CC(=O)N3CN(c4ccccc4F)CSC3=C2C#N)c1OC (stereo not given) | -0.9 | 4.2*
CC(C)(C)n1cnc2cc(NCc3ccco3)ccc21 | 1.4 | 0.72
CC(C)OC(=O)C(C)Oc1ccc2c(=O)c(Oc3ccccc3Br)coc2c1 (stereo not given) | 0.14 | -0.93
CC(=O)NS(=O)(=O)c1ccc(NC(=O)CCN2C(=O)/C(=C/c3ccccc3)SC2=S)cc1 | . | -2.5
COc1cccc(CN(CCS(=O)(=O)N2CCNCC2)S(=O)(=O)c2ccccc2)c1 | 2.3 | .
COC(=O)C1=C(C)Nc2[nH]c(=O)[nH]c(=O)c2C1c1ccc(Br)cc1 (stereo not given) | 1.1 | 3.6*
CN(C1CCCCC1)S(=O)(=O)c1cc2c3c(c1)CC(=O)N3CCC2 | 1.9 | .
CS(=O)(=O)N1CCN(c2ccc(NC(=O)CN3C(=O)c4ccccc4S3(=O)=O)cc2)CC1 | 0.69 | 1.2
Cc1cc(-c2ccc(S(=O)(=O)N3CCC(N4CCCCC4)CC3)s2)n[nH]1 | -0.49 | .
Cc1ccc(S(=O)(=O)CC(CN2CCCCC2)N2CCCCC2)cc1 (stereo not given) | . | -0.13
N#CC1=C2SCN(C3CCCC3)CN2C(=O)CC1c1cccs1 (stereo not given) | 1.3 | 5.9*
CCOCCCNc1nc2c(S(=O)(=O)c3ccccc3)nnn2c2ccccc12 | 11* | -0.96
CC1=NC2c3c(oc(C(=O)NCc4ccc(C)o4)c3C)CCC2S1 (stereo not given) | 0.89 | .
CCCc1cc(C(N)=S)ccn1 | 22* | .
COc1ccc(Nc2cc(C)nc3c(C)c(C)ccc23)cc1 | . | -1.3
COC(=O)CNC(=O)N1CCN(S(=O)(=O)c2ccc3c(ccn3C)c2)CC1 | 1.1 | .
Nc1cccc(/C=C/c2nc3ccc(N)cc3[nH]2)c1 | 2 | 12*
O=C(O[C@@H]1Cc2c(O)cc(O)cc2O[C@@H]1c1cc(=O)c(O)c2c(O)c(O)cc([C@H]3Oc4cc(O)cc(O)c4C[C@H]3O)c2c1)c1cc(O)c(O)c(O)c1 | 30* | .
Cc1nc2ccccn2c(=O)c1Cc1nnc(SCC(=O)Nc2ccc(Cl)cc2)n1C | -0.6 | -0.52
SMILES | HIV TAR-Tat | CDC25B-CDK2 inh
CCOC(=O)CSc1nnc(-c2ccccc2)c(=O)[nH]1 | -0.43 | 2.1
CCOC(=O)c1c(S(=O)(=O)NCCc2ccco2)c(C)n(C)c1C | 2.2 | .
C=CCN1C(=O)c2[nH]nc(-c3c(C)cc(C)cc3O)c2C1c1cccc(OCC)c1 (stereo not given) | 0.27 | 1.3
CN(CC(=O)Nc1nc2ccc(Cl)cc2s1)S(=O)(=O)c1c[nH]c(C(=O)N2CCCCC2)c1 | 2.3 | .
Cc1ccc(C2CC(=O)N3CN(c4ccc(Br)cc4)CSC3=C2C#N)o1 (stereo not given) | -1.9 | 7.3*
Cn1cnc2c(=O)oc3ccc(S(=O)(=O)NCc4ccc5c(c4)OCO5)cc3c21 | 2.8 | -2.5
O=S(=O)(c1ccc2ccccc2c1)N1CCN(Cc2ccc3c(c2)OCO3)CC1 | 9* | -0.97
Cn1c(=O)[nH]c(=O)c2c1nc(N1CCN(Cc3ccccc3)CC1)n2CCSc1ncccn1 | . | 0.28
Cc1nc2ccccc2c2c1C(=O)N(CC(C)C)C2=O | -0.86 | -0.98
Cc1cc2c(N)cccc2nn1 | . | 17*
Cc1c(C(=O)N2CCOCC2)c(S(=O)(=O)NC2CCCCC2)c(C)n1C | -0.68 | .
COCCCNc1nc2c(S(=O)(=O)c3ccccc3)nnn2c2ccccc12 | 1.1 | -1.9
COc1ccc(/C=C/c2nn3c(C(C)(C)C)nnc3s2)cc1 | 0.93 | 2
O=C(O)C1=CC(=C(c2ccc(O)c(C(=O)O)c2)c2ccc(O)c(C(=O)O)c2)C=CC1=O | . | 11*
O=c1c(S(=O)(=O)c2cccc(F)c2)c[nH]c2c(F)ccc(Cl)c12 | 1.1 | -1.8
Cc1ccc(-n2cc3c(c2-c2ccc(Br)cc2)c(=O)n(C)c(=O)n3C)cc1 | -0.23 | -1.6
O=c1cc(CSc2nc3ccccc3[nH]2)nc2sc(-c3cccs3)nn12 | 0.82 | 0.61
COc1ccc(/C=C/c2cc(O)cc(O[C@@H]3O[C@H](CO)[C@@H](O)[C@H](O)[C@H]3O)c2)cc1O | 0.87 | .
CC1CCC(NS(=O)(=O)c2ccc3[nH]c(=O)ccc3c2)CC1 (stereo not given) | 32* | .
Cn1c(C(=O)NCc2ccco2)cc2oc3ccccc3c21 | . | -4.6
O=C(NCc1ccco1)c1ccc2snnc2c1 | . | -2
COc1ccc(NC(=O)Cn2nc3c(cc2=O)CCC3)cc1Cl | 13* | 0.37
O=C(c1cccs1)N1CCN(CCN2C(=O)c3cccc4cccc(c34)C2=O)CC1 | 1.1 | 12*
CC1CCCC(NC(=O)C2(C)Cn3c(cc4occc43)C(=O)N2CC2CCCO2)C1C (stereo not given) | 6.8* | .
COc1cc(C2CC(=O)N3CN(Cc4ccccc4)CSC3=C2C#N)cc(Br)c1O (stereo not given) | 0.52 | 3.5*
SMILES | HIV TAR-Tat | CDC25B-CDK2 inh
Cc1cc(C)c2c(n1)nn1c(C)c(CCC(=O)NC3CCCC3)c(C)nc21 | 2.5 | -1.8
CCOc1ccc(-n2c(CSc3nc(C)cc(C)n3)nnc2SC(C)C(=O)OC)cc1 (stereo not given) | 0.61 | -0.97
COc1ccc(-n2c(=O)[nH]c(=O)c3sc(N)nc32)cc1 | 7.3* | 0.15
O=C(CSc1nnc(-c2cccnc2)o1)NCC1CCCO1 (stereo not given) | 0.82 | -1.2
Cc1nc(N)sc1-c1csc(Nc2cccc(Cl)c2C)n1 | -3.7 | 9.4*
CC1CCCCN1S(=O)(=O)c1ccc(N2CCCCS2(=O)=O)cc1 (stereo not given) | -0.21 | .
Nc1c(C(=O)NCc2ccco2)sc2nc(-c3ccncc3)ccc12 | -3.5 | 12*
Cn1c(=O)c2sccc2n2c(CCCC(=O)Nc3ccccc3)nnc12 | 1.2 | .
COc1ccc(CCN=C2NS(=O)(=O)C(c3ccc(C)c(C)c3)=C2C)cc1OC | -0.77 | -1.7
FC(F)(F)c1cccc(-c2ccc(-c3nn4c(-c5ccco5)nnc4s3)o2)c1 | . | 1.4
Cc1cc(=O)n2nc(N3CCCC3C(=O)NCc3ccc4c(c3)OCO4)sc2n1 (stereo not given) | 1.4 | 1.4
Cc1nc(N2CCCC(C(=O)NC3CC3)C2)c2c(C)noc2n1 (stereo not given) | 11* | .
Oc1ccc(-c2csc(Nc3ncccn3)n2)cc1O | . | -6.2
O=C(Nc1ccc2oc(-c3ccccc3)nc2c1)c1nc(-n2cnnc2)ccc1Br | 2.5 | .
CCc1cc2c(=O)oc(-c3ccccc3)nc2s1 | 0.63 | -0.8
CSc1nc2c(c(=O)[nH]1)C(c1ccc(O)c(O)c1)CC(=O)N2 (stereo not given) | 18* | 5.6
CCOC(=O)c1ncn(-c2ccccc2)n1 | 0.55 | -1.9
Cc1cc2ncn(CC(O)COc3ccc(Cl)cc3)c2cc1C (stereo not given) | 1.1 | -0.68
COc1cc2nc(Nc3ccc(C)c(C)c3)nc(N)c2cc1OC | 1.3 | 9.3*
Cc1n[nH]c(C)c1S(=O)(=O)N1CCCC(C(=O)N2CCN(c3ccc(F)cc3)CC2)C1 (stereo not given) | . | -1.9
CC(C)C(N)C(=O)N1CCc2ccccc21 (stereo not given) | 1.3 | .
